Assay outcomes as filed in PubChem BioAssay.
RAM network inh: inhibitors of the yeast RAM network, primary screen, dse1pr::URA3 reporter, 5-FOA selection. S. cerevisiae dse1pr::URA3 reporter, 5-FOA growth OD615, 2 d; analog-sensitive cbk1-as2 kinase mutant strain. inhibition, % at 50 µM. actives 1.8% (n = 190,000). AID 868, 2007;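 active = inhibition above a set limit, 3 SD over mean compound inhibition, cut at about 8.4% in these data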;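 note: 0% = DMSO-only wells with no growth and 100% = 10 µM 1-NA-PP1 full growth; inhibition rescues growth on 5-FOA so higher OD means more RAM inhibition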
EP2 modulator: EP2 receptor modulators, cAMP readout, primary screen, cell-based, HTRF cAMP, PGE2 stimulation; EP2-expressing cells, cAMP HTRF FRET, PGE2 co-stimulation; induction, % at 25 µM; actives 0.83% (n = 260,000);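 active = compounds whose cAMP rise, as percent of the full-agonist control response, exceeds 60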;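 note: rat C6 glioma line stably carrying human EP2 under a CMV promoter; the protocol text gives 20 µM as final concentration; 100% = response of wells given 1 µM PGE2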
Target sequence (P43116 whole entry, looked up): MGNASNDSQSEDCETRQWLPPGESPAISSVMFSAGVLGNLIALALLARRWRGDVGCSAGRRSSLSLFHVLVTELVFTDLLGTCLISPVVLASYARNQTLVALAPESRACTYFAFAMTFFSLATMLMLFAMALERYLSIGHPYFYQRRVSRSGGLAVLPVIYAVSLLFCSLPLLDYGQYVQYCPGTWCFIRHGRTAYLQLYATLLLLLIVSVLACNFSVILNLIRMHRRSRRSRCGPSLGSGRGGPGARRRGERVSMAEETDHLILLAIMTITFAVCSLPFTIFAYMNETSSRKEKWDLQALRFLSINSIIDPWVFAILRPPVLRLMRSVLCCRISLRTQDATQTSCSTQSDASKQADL
PG9 Ab binder: binders of HIV-1 gp120 antibody PG9, primary screen, biochemical, TR-FRET. AID 624416, 2012. actives 0.43% (n = 360,000). HIV-1 gp120 / PG9 antibody interaction. TR-FRET gp120-PG9 antibody binding. inhibition, % at 6.7 µM; in the data active = inhibition above about 8.5%
SKN-1 inh: suppressors of acrylamide-induced Pgst-4::GFP reporter in worms, primary screen, SKN-1 inhibitor project, whole organism, uHTS, GFP/RFP fluorescence ratio, strain VP596; inhibition, % at 21.8 µM; C. elegans VP596 Pgst-4::GFP/RFP ratio, 24 h; actives 0.49% (n = 360,000);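 active = interference check ratio from 0.5 to 1.5 plus GFP to RFP signal ratio inhibition reaching or exceeding a fixed threshold, cut at about 30% in these data, passing the limit was not always enough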
PGE2 EP2 inh: human EP2 receptor antagonists, primary screen, TR-FRET cAMP, C6 glioma cells; inhibition, % at 25 µM; actives 0.52% (n = 260,000); C6 glioma cells expressing human EP2; cells stimulated with saturating PGE2; Prostaglandin E2 receptor EP2 subtype (Homo sapiens), P43116;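 active = percent inhibition above 40 after rounding to a whole number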;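 note: rat C6 glioma host cells with rolipram phosphodiesterase inhibitor present; the protocol text gives 20 µM as final concentration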
NR1D1 modulator: modulators of Rev-erb alpha DNA binding, primary screen, biochemical, FITC-DNA, fluorescence polarization, uHTS. Nuclear receptor subfamily 1 group D member 1 (Homo sapiens), P20393. Rev-erbα–FITC-DNA binding, 90 min. activity, % at 10 µM. actives 0.79% (n = 370,000). AID 1259318, 2017;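 active = activity above about 14%, limit read from the data; passing the limit was not always enough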;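 note: 0% = DMSO wells with 35 nM protein and 100% = DMSO wells with 750 nM protein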
Active calls of the source: *; · = no result given. Compounds with a hit are over-represented: about 2.9% of the library has one in this group of screens.

SMILES | RAM network inh | EP2 modulator | PG9 Ab binder | SKN-1 inh | PGE2 EP2 inh | NR1D1 modulator
CCCS(=O)(=O)C(=C(Nc1ccccc1)Nc1ccccc1)S(=O)(=O)CCC | 2 | 63* | 0 | 0 | 5 | -1
Oc1cccc(/C=C/c2ccc3cccc(O)c3n2)c1 | · | · | -1 | 46* | · | -1
Cc1ccc(S(=O)(=O)NCC(c2ccco2)S(=O)(=O)c2ccccc2)cc1 (configuration not stated) | · | · | 0 | 11 | · | -2
CC(C)(C)OC(=O)N1CC=C2C(C#N)=C(N)C(C#N)(C#N)C(c3ccc4c(c3)OCO4)C2C1 (configuration not stated) | · | 15 | · | · | 40* | ·
CN(C(=S)S)C1CCS(=O)(=O)C1 (configuration not stated) (tested in a mixture with another compound) | · | -23 | · | · | 13 | ·
Brc1ccc(CSc2nnc(-c3cccnc3)o2)cc1 | 3 | -9 | -1 | 43* | 6 | 1
O=C(O)c1ccccc1-c1ccccc1C(=O)Nc1ccc2c(c1)Cc1cc(F)ccc1-2 | · | 7 | · | · | 43* | ·
CN(N=Nc1cccc([N+](=O)[O-])c1)c1ccccc1 | · | · | 4 | 48* | · | 3
CC(C)NC(=O)Cn1cc(CN2CCN(CC3CCCO3)CC2)c2ccccc21 (configuration not stated) | · | -21 | · | · | 5 | ·
CC(C)CNC(=O)NC(=O)COc1c(F)c(F)cc(F)c1F | -1 | 18 | 0 | 4 | 8 | 2
CCOC(=O)c1cc(NC(=O)c2ccc(OC)cc2)c(=O)oc1-c1ccccc1 | 11* | -2 | 1 | -6 | 4 | 3
O=C1C(Nc2ccc(O)cc2)=C/C(=N/S(=O)(=O)c2cccs2)c2ccccc21 | 11* | -83 | -15 | 11 | 19 | -5
Cc1cc(C)c2oc(-c3ccc(NC(=O)c4ccncc4)cc3O)nc2c1 | · | -3 | · | · | 8 | ·
Cc1ccc(NC2=C/C(=N\S(=O)(=O)c3cccs3)c3ccccc3C2=O)c(C)c1 | 4 | -36 | · | 10 | 44* | ·
CN(C)CCN(CC1=Cc2ccccc2OC1)Cc1cccs1 | · | -42 | · | · | 6 | ·
Clc1ccc(-c2nnc(-c3cccnc3)o2)cc1 | · | · | -1 | 40* | · | 4
C=CCN(CC=C)Cc1cc(=O)oc2ccc3ccccc3c12 | · | · | -1 | 12 | · | -1
Cc1noc(NS(=O)(=O)c2ccc(NC(=O)c3oc4ccccc4c3C)cc2)c1C | · | -1 | · | · | 9 | ·
CCc1ccc(-c2csc3ncn(CC(=O)Nc4ccccc4OC)c(=O)c23)cc1 | · | -61 | · | · | 14 | ·
CCOc1ccc2[nH]c(=O)c(CN(CCOC)C(=O)c3ccc(F)cc3)cc2c1 | · | 10 | · | · | 9 | ·
Cc1cccc(-c2noc(CN(C(C)C)S(=O)(=O)c3ccc(F)cc3)n2)c1 | 8.5* | 34 | -3 | -19 | 14 | -1
Cc1ccc(C)c(NC(=O)c2ccc3ccccc3n2)c1 | 10* | 52 | 0 | 6 | 7 | 0
Cc1ccc(O)c(NC(=O)C2CC(c3ccccc3Cl)=NO2)c1 (configuration not stated) | · | -79 | · | · | 11 | ·
COc1ccccc1N=Nc1c(O)[nH]c2ccc(Br)cc12 | · | · | 0 | 50* | · | 0
Cc1ccc(C)c(NC(=O)c2cc3ccccc3o2)c1 | · | · | -2 | 40* | · | -1
SMILES | RAM network inh | EP2 modulator | PG9 Ab binder | SKN-1 inh | PGE2 EP2 inh | NR1D1 modulator
CCN(C(=O)c1ccco1)c1nc(-c2ccc(OC)cc2)cs1 | · | 26 | -4 | 46* | 13 | -10
Oc1ccccc1 | · | · | 0 | · | · | -3
Cc1c(C)n(C)c2ccc(C(=O)NCCN3CCOCC3)cc12 | · | · | -3 | 50* | · | -5
CC1=NNC(=S)NCCCN2CCN(CCCNC(=S)NN=C(C)C=NNC(=S)NCCCN3CCN(CCCNC(=S)NN=C1)CC3)CC2 | · | 56 | · | · | 45* | ·
CC(C)C(c1nnnn1Cc1ccco1)N1CCN(c2ccc(F)cc2)CC1 (configuration not stated) | · | -19 | · | · | 12 | ·
CCOC(=O)C1=NN(c2ccccc2)C(=O)/C1=C\c1ccc(N(C)C)cc1 | 4 | -14 | -2 | 22 | 16 | -1
Cc1ccc2nc(Cl)nc(-c3ccccc3)c2c1 | 1 | 52 | 0 | 9 | 9 | 2
COc1cc(C(=O)CSc2nc(N)cc(N)n2)ccc1NC(C)=O | · | -12 | · | · | 14 | ·
Cc1cc(-c2cncnc2C2CCCN(C(=O)C(C)(C)C)C2)on1 (configuration not stated) | · | -12 | · | · | · | ·
CCn1c(=O)c(C(=O)Nc2nc3ccc(C)cc3s2)c(O)c2ccccc21 | · | 3 | · | · | 12 | ·
O=C1CCc2cc(S(=O)(=O)NCC3Cc4ccccc4O3)ccc2N1 (configuration not stated) | · | -99 | · | · | 4 | ·
Nc1nc(-c2ccccc2)c(-c2ccccc2)c(-c2nc(N)nc(-c3ccccc3)c2-c2ccccc2)n1 | · | 13 | · | · | 48* | ·
COc1cccc(C(CC(=O)Nc2cccc3ccccc23)NC(=O)c2ccccc2)c1 (configuration not stated) | 10* | -11 | 0 | -1 | 3 | 1
O=C(c1ccco1)N1N=C(c2ccc(Cl)cc2)CC1(O)C(F)(F)F (configuration not stated) | 3 | 61* | 0 | 10 | 7 | 2
COc1cccc(C(=O)OCCCNC(=O)c2cc3ccccc3oc2=O)c1 | · | -66 | · | · | 12 | ·
Cc1ccc2nc3c(cc2c1)CN(Cc1ccc2c(c1)OCO2)C(=O)C(C)O3 (configuration not stated) | · | -96 | · | · | · | ·
COc1ccccc1NC(=S)NCCSc1ccc(Cl)cc1 | 7 | -9 | 2 | 10 | 12 | 8
Cc1cccn2c(=O)c3cc(C(=O)NCCC4=CCCCC4)n(C)c3nc12 | · | · | 1 | 0 | · | 12
COc1ccccc1C1(NC(=O)c2ccc3c(c2)n(C)c(=O)n3C)CCCC1 | · | 3 | · | · | · | ·
O=C1CC2(CCN(C(=O)N3CCCC3)CC2)Oc2ccc(F)cc21 | · | -29 | · | · | · | ·
O=C(c1ccccc1)N1C(=O)C(c2ccccc2)Oc2ccccc21 (configuration not stated) | · | 81* | -1 | 5 | 11 | 0
